Measured values as given in PubChem BioAssay (EPA / NIEHS).
Results filed as inconclusive are left out. Activity calls are given as the source filed them. How the source made its calls: active means hit-call score of the fitted dose curve at least 0.9, where 1 is the maximum; inconclusive means response in the unintended direction; inactive means score below 0.9.

The molecules below were run against human Vitamin D Receptor (VDR), VDR (gene 7421) (UniProt P11473) (assay: ATG_VDR_TRANS: Attagene TRANS-FACTORIAL HepG2 Assay for human Vitamin D Receptor (VDR) (AID 2283022)).
In short: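 Multiplexed TRANS reporter in HepG2; 24 h treatment; reporter mRNA by RT-PCR plus capillary electrophoresis; upregulation scored relative to DMSO.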

Chain of human Vitamin D Receptor (VDR), VDR (gene 7421) (P11473 whole entry, looked up): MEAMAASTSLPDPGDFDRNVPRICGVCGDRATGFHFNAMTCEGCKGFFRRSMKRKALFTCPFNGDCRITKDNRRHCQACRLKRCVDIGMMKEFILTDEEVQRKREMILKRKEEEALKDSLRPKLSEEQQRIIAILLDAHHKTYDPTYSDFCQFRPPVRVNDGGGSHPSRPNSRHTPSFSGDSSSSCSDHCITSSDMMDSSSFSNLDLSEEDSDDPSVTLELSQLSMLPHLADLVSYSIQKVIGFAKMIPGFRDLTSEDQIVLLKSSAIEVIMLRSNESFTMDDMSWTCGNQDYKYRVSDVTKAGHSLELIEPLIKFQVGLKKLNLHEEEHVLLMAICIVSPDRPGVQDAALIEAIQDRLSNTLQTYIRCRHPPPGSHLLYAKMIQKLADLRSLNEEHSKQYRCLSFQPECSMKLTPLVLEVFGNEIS

Row | SMILES | outcome
1 | CCCCCCCCC | inactive
2 | Cc1ccc2ccccc2n1 | inactive
3 | C/C=C(\C)C(=O)OCc1ccccc1 | inactive
4 | COc1ccc(Cl)cc1C | inactive
5 | CC(CCO)CCc1ccccc1 (stereo not drawn) | inactive
6 | COc1nc(C)nc(N)n1 | inactive
7 | COc1ccc(O)cc1 | inactive
8 | CC(C)OP(=O)(CP(=O)(OC(C)C)OC(C)C)OC(C)C | inactive
9 | CC(=O)OCc1ccc2c(c1)OCO2 | inactive
10 | CCCC(C)C=O (stereo not drawn) | inactive
11 | O=S(=O)(O)c1ccc(O)c2ncccc12 | inactive
12 | CC(C)=CCC/C(C)=C/COC=O | inactive
13 | CN(C)CCCN | inactive
14 | COc1ccc(OC)c(OC)c1 | inactive
15 | O=C1O[C@@H]2[C@@H](O)[C@H](O)O[C@@H]2[C@H]1O | inactive
16 | Nc1cccc(S(=O)(=O)c2cccc(N)c2)c1 | inactive
17 | OC1C(O)C(O)C(O)C(O)C1O (stereo not drawn) | inactive
18 | Nc1ccc(S(=O)(=O)O)c(N)c1 | inactive
19 | N#Cc1nc(Cl)c(Cl)c(Cl)c1Cl | inactive

Row | SMILES | outcome
20 | CC(C)=CCCC(C)CC=O (stereo not drawn) | inactive
21 | CCCC1CCC(=O)O1 (stereo not drawn) | inactive
22 | Nc1cc(Cl)c(O)c(Cl)c1 | inactive
23 | O=c1oc(=O)c2cc3c(=O)oc(=O)c3cc12 | inactive
24 | CCN(CC)c1ccc2c(-c3ccccc3C(=O)O)c3ccc(=[N+](CC)CC)cc-3oc2c1 | inactive
25 | CCCCCCCCCOC(C)=O | inactive
26 | OCCN1CCNCC1 | inactive
27 | Nc1ccc(F)c([N+](=O)[O-])c1 | inactive
28 | Fc1c(F)c(F)c(Br)c(F)c1F | inactive
29 | C=C(C)C(=O)NCCCN(C)C | inactive
30 | O=C(O)COCCN1CCN(C(c2ccccc2)c2ccc(Cl)cc2)CC1 (stereo not drawn) | inactive
31 | CC(C=O)Cc1ccc(C(C)C)cc1 (stereo not drawn) | inactive
32 | C=C[C@@H](C)CCC=C(C)C | inactive
33 | CO[Si](CCCn1c(=O)n(CCC[Si](OC)(OC)OC)c(=O)n(CCC[Si](OC)(OC)OC)c1=O)(OC)OC | inactive
34 | OCCOc1cccc(OCCO)c1 | inactive
35 | C[C@]12CC[C@H]3[C@@H](CCC4=CC(=O)CC[C@@]43C)[C@@H]1CC[C@@H]2C(=O)CO | inactive
36 | Nc1nc2ccc([N+](=O)[O-])cc2s1 | inactive
37 | Cc1ccc(C(=O)c2cc(O)c(O)c([N+](=O)[O-])c2)cc1 | inactive
38 | CCC(=O)OCCC(C)CCC=C(C)C (stereo not drawn) | inactive
